Measured values from the supplement of paper PMC6555819.

System: VDR:RXRa (NR concentration 270 nM, RXRa partner concentration 90 nM)
Test: PBM binding z-score (relative to random genomic background probes); higher = stronger binding; sequences stand for … in GC…GCGATTGACAGCGTAGAATGAAGG
Description: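 Protein-binding microarray (Agilent 4x180K custom design, double-stranded 60-nt probes: 5' GC cap, 34-nt variable region, 24-nt constant primer region; full probe sequence given). Purified or IVT nuclear receptor:RXRα heterodimers (3:1 NR:RXRα, mostly 270:90 nM) or homodimers were incubated for 1 h in PBS with 2% milk and no ligand, then detected with Alexa488 antibodies. Fluorescence from o1-orientation probes (~5 replicates averaged) was converted to z-scores against 500 random hg19 background probes. Variable regions are seed direct-repeat (DR0–DR5) sites, all their single-nucleotide variants and half-site ablations.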

Row | Sequence | PBM binding z-score
1 | TCTGGTAGGTCAACGATGGTCAGCTAATCTGCTA | 2.2
2 | AATACAGGGTCATCGTAAGCCAGAGTACGCACAG | 4.87
3 | GCAGACAGGTGAAACGCAGGTAGCTCAGGGTGGC | -0.649
4 | GATACAGGGTCAGCTATAGGCCAGAGTATGGAAA | 2.46
5 | CCGAGTAGGTTATGCGGCATTCAGGCAACGGTGA | -0.251
6 | CCTACTGAGCCACGAAAGGTCATTGATTCAGTGA | 3.97
7 | TCTTGTAGATCAATAGAGGTTAAGCAAGTGCGCT | 2.4
8 | AGTCAAAGTTCAGGACGGGGTAACGTAAAGCACG | 3.34
9 | TCATATACGTAAAAGGTGAAAGTCGGTGTGGTAA | 1.43
10 | TCATATAGGTAATACAGGTGATAGTCGGCATCTA | 1.04
11 | TAAATGAGGTTAAAGATCAGGGAACGTGGCGTCG | 2.22
12 | ATCTCTACGTAACAAGTTCAGTGAAAGAGAGGAC | 1.38
13 | TTACCAAGGTGAAGCTCGTTGATCCCTCTGTAGA | -0.103
14 | CCTTACAGGTCACTGACAGGTTATAGCATTTGGA | 3.8
15 | TCGAGTTGGTTAGGGGCATTCAGAATGGCGTCGA | 1.84
16 | CCTAGCAGGCCAGGGTCATTCAAGCATTTCGCTT | 3.48
17 | CCGACTGGGGCAAACGTTACCATACTCAGTACGA | -0.23
18 | ACTTACGGTTCAACGAGGTTATAGCACGCGTATA | 7.06
19 | AGTCAAAGTTCAGGACGAGGTAACGCAAAGCACG | 2.89
20 | ATCTCTAGGTAAGACTCAGTTCGGTGAAGAACGC | 0.216

Row | Sequence | PBM binding z-score
21 | TAGCCTAGGTCCTTGGGCCAGTATAGTACGCATC | -0.897
22 | AGAACGAGGGCAATGAGTCGATAGCACGGGTGGC | 2.39
23 | GCTCGGAGGACTAGGTCAGAGCTTTGTCCGTAGA | -0.562
24 | TCTTGTAGATCAACAGGAGGTTAAGAATGATCGA | 0.56
25 | CGTCCAAGGTCAGCAGGTCAGTGATAGCGACGTG | 3.91
26 | TAGCGTAGGTCATGCGGGCCAGTATAGTGTCGGC | 3.33
27 | GTATATAGGTAATACAAGGTGAAAGTCCGATTGT | 0.822
28 | CGTCAAATTTCAACTAAGGTAACGTAAAGCACGC | 0.709
29 | TGTCAAGGTTCAAAGGTAACGTAAGTATCCACAC | 4.59
30 | CAGCCTAGGTCCGGGCCAGTATAGGAGGAACGTT | -0.982
31 | AGAACGAGGGGACGCTGAGTTGATAGCAGAGTAG | 0.464
32 | ATATGTAGGTTACATCCGGGTCATTCAAGCTATG | 4.17
33 | CCTACTGGGCCAAAAAGGTTATTGATGCCGATAA | 1.6
34 | CTCGATAGGTCGGTTGAGGTGAGTATACGGATAA | 0.436
35 | TCATATAGGTAATACAGATGAAAGTCGGCATCTA | 0.886
36 | ACAGACAGGTGATGAAGGTAACTCACGCTATCAT | 0.327
37 | CCTACTGGGCCAAGGTCACTGATCAGTCAAAGCA | 2.92
38 | CGTCCAAGGTCAATGCTTGGTCAGTGAAAGCATT | 3.69
39 | CCTATTAGTCGACCATAAGGGCAACCGAAGCTCG | 0.145
40 | CCTACTGGGCCACGAAGGGTCATTGATTCAGTGA | 3.09
